Among the data in PubChem BioAssay (NCATS) are caspase-3 activation values, retold here.

Records with an inconclusive call do not appear. Active and inactive are the calls of the source. The call rests on the fitted dose curve; in most records, active means well fitted activation curve with a large enough effect; inconclusive means small, poorly fitted or top-dose-only effect; inactive means flat fitted curve, though single readings scatter.

A short description of the experiment: Cellular Toxicity (caspase-3) Jurkat (AID 655).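 Further: cells exposed to compound for 16 h at 37 °C before reading.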 The following applies: Jurkat caspase-3 activation, luminescence; caspase-3 activation: at 92.2 µM (top of the series), DMSO = 0%, tamoxifen = 100%. The text has this:
NIH Chemical Genomics Center [NCGC]
NIH Molecular Libraries Screening Centers Network [MLSCN]
National Institutes of Environmental Health Sciences [NIEHS]
National Toxicology Program [NTP]
We have developed a 1536-well cell-based assay for quantitative high throughput screening (qHTS) against a number of cell lines to determine in vitro caspase 3/7 of small molecules. This particular assay uses the Jurkat cell line which is derived from human T cell leukemia.
NCGC Assay Protocol Summary:
The Caspase-Glo 3/7 assay (Promega) is a homogeneous method to measure caspase-3 and caspase-7 activities in cultured cells. The quantitation of caspase 3/7 activity is based on the cleavage of a peptide-aminoluciferin substrate. After caspase cleaves the substrate the free aminoluciferin is liberated and serves as the substrate of luciferase, which generates the light. The luminescent signal is proportional to amount of caspase 3/7 activity present.
Using the Caspase-Glo 3/7 assay, the amount of caspase 3/7 activity was measured in the Jurkat cell line with complete culture medium following compound treatment for 16 hours. The assay was performed in opaque white 1536-well plates. In the screen, tamoxifen and doxorubicin were used as positive controls. Library compounds were measured for their ability to cause the activation of caspase 3/7 in the cell line, as reflected by an increase in luminescence signal, in a concentration-dependent manner. Data were normalized to the controls for basal activity (DMSO only) and 100% stimulation (100 uM tamoxifen). AC50 values were determined from concentration-response data modeled with the standard Hill equation.
qHTS protocol for caspase 3/7 assay in Jurkat cells
[Step] [Parameter] [Value] [Description]
1. Reagent; 5 uL; 5000 Jurkat cells/well
3. Controls; 23 nL; Tamoxifen 0.23 uM to 100 uM & Doxorubicin 7.0 pM to 100 uM
4. Time; 16 hr; 37 °C incubation
5. Reagent; 5 uL; Caspase-Glo 3/7 reagent
6. Time; 20 min; Room Temperature
7. Detection; Luminescence; Viewlux plate reader
Keywords: caspase 3/7, apoptosis, Jurkat cell line, luminescence, NTPHTS, NTPHTS_NCGC, NIEHS, EPA, DSSTox, MLSMR, MLSCN, NIH Roadmap, qHTS, NCGC
`Cc1cc(-c2cc(C)c(N)c(C)c2)cc(C)c1N`: the caspase-3 activation was 1.01% (inactive).
Regarding `BrC(Br)Br`, the caspase-3 activation is -0.161% (inactive).
Then `C=CC(=O)OCCO`, with 15.3% (inactive); and `CN(C)c1ccccc1`, with 0.927% (inactive); and `O=[N+]([O-])c1ccc2c3c(cccc13)CC2`, with 0.699% (inactive).
Regarding `Cc1ccc(N)cc1C`, the caspase-3 activation was 0.158% (inactive).
The figure for `CCC/C=N/O` is -1.14% (inactive); for `CN(C)C(=O)Nc1cccc(C(F)(F)F)c1` it is 2.52% (inactive).
Then `c1ccc(P(c2ccccc2)c2ccccc2)cc1`, with 0.655% (inactive); and `O=C(O)CCl`, with -0.292% (inactive).
The figure for `Oc1ccc(Cl)c(Cl)c1` is -1.55% (inactive).
As to `Nc1cccc(Cl)c1`, the caspase-3 activation was 11.8% (inactive).
Then `Nc1ncc([N+](=O)[O-])s1`, with -1.21% (inactive).
Turning to `CN(C)c1ccc(N)cc1`, the caspase-3 activation is -4.87% (inactive).
With `C=C(Cl)CCl`, the caspase-3 activation is 1.48% (inactive).
As for `CN(C)c1ccc(N(C)C)cc1`, the caspase-3 activation was 1.91% (inactive).
Then `Cc1cnc[nH]1`, with 1.79% (inactive).
Consider `CC(C)[N+](=O)[O-]`, for which the caspase-3 activation was 1.63% (inactive).
With `O=C(O)C(Cl)Br` (stereo not given), the caspase-3 activation is -0.427% (inactive).
For `Nc1ccc(-c2ccc(N)cc2)cc1`, the caspase-3 activation is 0.684% (inactive).
In the case of `C=COC(C)=O`, the caspase-3 activation is 1.08% (inactive).
Then `[O-][Cl+2]([O-])O`, with -0.446% (inactive); and `C1CC2OC2CC1C1CO1` (stereo not given), with -1.28% (inactive).
The figure for `OC[P+](CO)(CO)CO` is 16.2% (inactive); for `BrCCc1ccccc1` it is 1.89% (inactive); for `C=C(C)CCl` it is -0.765% (inactive).
Then `Oc1cc(Cl)c(Cl)c(Cl)c1Cl`, with 80.5% (active); and `C=CCCC#N`, with -1.73% (inactive); and `Oc1cc(Cl)ccc1Cl`, with 1.27% (inactive).
For the compound `CC[N+](=O)[O-]`, the caspase-3 activation is 1.63% (inactive).
The figure for `CCNCC` is 0.736% (inactive); for `ClCc1ccccc1` it is 0.582% (inactive).
As to `COC(=O)c1ccccc1N`, the caspase-3 activation was 1.63% (inactive).
`c1ccoc1`: the caspase-3 activation is 0.558% (inactive).
The figure for `NNC(N)=S` is 0.589% (inactive); for `c1ccc(OCC2CO2)cc1` (stereo not given) it is 1.63% (inactive).
Then `O=C(Cc1ccccc1)OCc1ccccc1`, with 3.55% (inactive); and `CC(C)C#N`, with -1.09% (inactive).
The figure for `CCC#N` is -0.741% (inactive); for `O=P(OCCCl)(OCCCl)OCCCl` it is -1.25% (inactive).
